Counter-ions that a name gives are not always drawn.
How the values were obtained:
[1] = tested on: S. cerevisiae SK1 pCDA2-eGFP (USY613), sporulating; test: CDA2-GFP sporulation assay sensitivity score (z-score vs DMSO controls); higher = stronger inhibition of sporulation, active = hit call of the paper;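 further: active if sensitivity score above 5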
[2] = tested on: S. cerevisiae NKY1551 his4x/his4B, sporulating; test: HIS4 meiotic recombination assay sensitivity score (z-score vs DMSO controls); higher = stronger inhibition of sporulation/recombination, active = hit call of the paper;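 further: active if sensitivity score above 5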
[3] = tested on: S. cerevisiae AD1-9 (efflux-pump deficient), vegetative growth in YPD; test: growth sensitivity score (doubling time z-score vs DMSO controls); higher = slower growth, strongly negative scores also mark growth inhibition (complete suppression), active = hit call of the paper
In short: (§1)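 Rich medium in microtiter plates was seeded with Saccharomyces cerevisiae strains BY4741 and AD1-9 at an OD600 of 0.065, and compounds were added as a 1:100 dilution of DMSO stock. A Tecan GENios reader recorded optical density every 15 min for 24 hours, with eight solvent-only wells in each experiment. Average doubling time was the time to reach a set generation point divided by generation number. The growth sensitivity score was the compound mean minus the solvent-only mean, divided by the solvent-only standard deviation.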

[4] = tested on: S. cerevisiae BY4741 (wild-type), vegetative growth in YPD; test: as above
In short: as §1

Row | Compound | CDA2-GFP sporulation assay sensitivity score [1] | HIS4 meiotic recombination assay sensitivity score [2] | growth sensitivity score [3] | growth sensitivity score [4]
1 | Cc1occc(=O)c1O [Maltol] (stock concentration (mM, diluted 1:100): 10) | 1.2 (inactive) | 0.46 (inactive) | -1.16 (inactive) | -0.74 (inactive)
2 | CC1(C)O[C@@H]2[C@@H](CO[C@@]3(COS(N)(=O)=O)OC(C)(C)O[C@@H]23)O1 [Topiramate] (stock concentration (mM, diluted 1:100): 10) | -1.32 (inactive) | 0.22 (inactive) | -0.81 (inactive) | -1.18 (inactive)
3 | CC(=O)[C@]1(O)Cc2c(O)c3c(c(O)c2[C@@H](O[C@H]2C[C@H](N)[C@H](O)[C@H](C)O2)C1)C(=O)c1ccccc1C3=O [Idarubicin hydrochloride] (stock concentration (mM, diluted 1:100): 9.3) | -0.06 (inactive) | -2.94 (inactive) | 174 (active) | 128 (active)
4 | CN1C(C(=O)Nc2ccccn2)=C(O)c2ccccc2S1(=O)=O [Piroxicam] (stock concentration (mM, diluted 1:100): 10) | -3.86 (inactive) | 0.11 (inactive) | 0.98 (inactive) | 0.09 (inactive)
5 | CC(C)NCC(O)COc1ccc(CCOCC2CC2)cc1 (stereo not drawn) [Betaxolol hydrochloride] (stock concentration (mM, diluted 1:100): 10) | 7.8 (active) | -0.58 (inactive) | -0.35 (inactive) | 0.42 (inactive)
6 | CCCCC[C@H](O)/C=C/[C@H]1[C@H](O)CC(=O)[C@@H]1CCCCCCC(=O)O [Prostaglandin E1] (stock concentration (mM, diluted 1:100): 10) | 6.45 (inactive) | 1.5 (inactive) | 0.11 (inactive) | -0.67 (inactive)
7 | CSc1nc2cc(Cl)c(Oc3cccc(Cl)c3Cl)cc2[nH]1 [Triclabendazole] (stock concentration (mM, diluted 1:100): 10) | 0.58 (inactive) | -1.98 (inactive) | 74.8 (active) | 168 (active)
8 | COc1ccc(C(=O)NCc2ccc(OCCN(C)C)cc2)cc1OC [Itopride hydrochloride] (stock concentration (mM, diluted 1:100): 8.2) | -0.55 (inactive) | -1.08 (inactive) | -1.3 (inactive) | -0.67 (inactive)
9 | CNS(=O)(=O)Cc1ccc2[nH]cc(CCN(C)C)c2c1 [Sumatriptan succinate] (stock concentration (mM, diluted 1:100): 7.2) | -0.43 (inactive) | -0.69 (inactive) | 0.45 (inactive) | -1.56 (inactive)
10 | O=c1[nH]cnc2c1ncn2[C@H]1CC[C@@H](CO)O1 [Didanosine] (stock concentration (mM, diluted 1:100): 10.1) | -0.63 (inactive) | 0.35 (inactive) | -1.72 (inactive) | -1.9 (inactive)
11 | CC(=O)Oc1ccccc1C(=O)Nc1ncc([N+](=O)[O-])s1 [Nitazoxanide] (stock concentration (mM, diluted 1:100): 10) | 7.92 (active) | 6.54 (active) | 0.16 (inactive) | 1.77 (inactive)
12 | CN1CCc2cc(Cl)c(O)cc2[C@@H](c2ccccc2)C1 (stock concentration (mM, diluted 1:100): 9.9) | 15.9 (active) | 3.2 (inactive) | 0.38 (inactive) | -0.55 (inactive)
13 | CN(C)CCN(Cc1ccccc1)c1ccccn1 [Tripelennamine hydrochloride] (stock concentration (mM, diluted 1:100): 10) | 0.92 (inactive) | 8.14 (active) | 0.66 (inactive) | 1.04 (inactive)
14 | Nc1ccc(O)c(C(=O)O)c1 [Mesalamine] (stock concentration (mM, diluted 1:100): 10) | -1.48 (inactive) | -2.13 (inactive) | -2.51 | -0.33 (inactive)
15 | COc1ccc2cc([C@H](C)C(=O)O)ccc2c1 [Naproxen sodium] (stock concentration (mM, diluted 1:100): 10) | 1.69 (inactive) | -0.09 (inactive) | 1.41 (inactive) | -0.72 (inactive)
16 | CCCN[C@H]1CCc2nc(N)sc2C1 [Pramipexole hydrochloride] (stock concentration (mM, diluted 1:100): 7.1) | -0.08 (inactive) | -0.03 (inactive) | -2.17 | -0.39 (inactive)
17 | COC(=O)C1=C(C)NC(C)=C(C(=O)OCC(C)C)C1c1ccccc1[N+](=O)[O-] (stereo not drawn) [Nisoldipine] (stock concentration (mM, diluted 1:100): 10) | -0.05 (inactive) | -2.61 (inactive) | 89.2 (active) | 57 (active)

Reference: the supplement of paper PMC3414501
